High-throughput results from PubChem.
The list is not random: actives were taken first. Their share in the collection is about 1.9%.
ATG4B inh = inhibitors of human ATG4B cysteine protease; inhibition, % at 8.33 µM; ATG4B cleavage of LC3-PLA2, NBD-HPC fluorescence, 1 h; AID 504462; 340,000 tested, 0.51% active; Q9Y4P1; in the data active means inhibition above about 40%
PP5 primary = PP5 (human) phosphatase inhibition; inhibition, % at 6.7 µM; 320,000 tested, 0.18% active; purified PP5c, OMFP substrate fluorescence; P53041; AID 1987;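 active means inhibition above the campaign's mean inhibition across all tested compounds plus 3 SD, cut at about 9.5% in these data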
Cardio protect = myocardial damage modulation in H9c2 cells | H9c2 cardiomyocytes, H2O2 injury protection, ATPLite, 2 h | protection from H2O2 cell death, % at 20 µM | 360,000 tested, 0.63% active | AID 588492;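 active means compounds giving at least 50% protection of heart cells from peroxide-induced death in the single-dose screen, raw or plate-pattern-corrected value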
PP1 inh = PP1-alpha (human) inhibition in PP5 counter-screen | inhibition, % at 6.7 µM | P62136 | AID 2235 | 320,000 tested, 0.9% active | purified PP1alpha, OMFP fluorescence;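 active means inhibition above the mean inhibition of all tested compounds plus 3 SD, computed separately for each screening campaign, cut at about 15% in these data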
Target sequence (P62136 whole entry, looked up): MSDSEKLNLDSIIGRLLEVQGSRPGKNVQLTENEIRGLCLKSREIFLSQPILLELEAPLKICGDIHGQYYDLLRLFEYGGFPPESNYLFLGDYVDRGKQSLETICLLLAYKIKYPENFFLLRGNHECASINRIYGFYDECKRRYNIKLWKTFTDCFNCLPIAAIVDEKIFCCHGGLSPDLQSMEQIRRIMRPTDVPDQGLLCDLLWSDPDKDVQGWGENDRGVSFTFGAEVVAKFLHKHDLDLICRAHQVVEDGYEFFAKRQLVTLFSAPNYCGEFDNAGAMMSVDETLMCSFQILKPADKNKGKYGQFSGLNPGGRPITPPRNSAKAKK
ATG4B conf = ATG4B (human) inhibition, single-dose confirmed; shares compounds with ATG4B inh; ATG4B protease fluorescent substrate cleavage assay; inhibition, % at 8.33 µM; 320 tested, 92% active; in the data active means inhibition above about 39%
PLA2 ctr = inhibits human PLA2, flagging false ATG4B inhibitors; inhibition, % at 8.33 µM; purified PLA2, NBD-C6-HPC fluorescence, 45 min; shares compounds with ATG4B inh; AID 588402; 1,600 tested, 66% active; in the data active means inhibition above about 50%
Target sequence (P04054 whole entry, looked up): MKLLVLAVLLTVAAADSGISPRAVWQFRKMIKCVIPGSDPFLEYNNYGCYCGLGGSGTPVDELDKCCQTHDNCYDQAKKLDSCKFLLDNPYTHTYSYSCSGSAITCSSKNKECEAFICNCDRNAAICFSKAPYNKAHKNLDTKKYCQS
Numbers stand for hits; . = inactive; / = no result shown.

SMILES	ATG4B inh	PP5 primary	Cardio protect	PP1 inh	PLA2 ctr	others
Cc1ccc(N(CC(=O)Nc2ccc(F)c(Cl)c2)S(=O)(=O)c2c(C)noc2C)cc1	41	.	.	.	61
Oc1nc(Nc2cccc(Cl)c2)sc1/C=C1\C=Nc2ccccc21	73	.	.	.	83
Cc1cccc(N=Nc2c(C)nn(-c3ccccc3)c2N)c1C	82	.	.	.	90
CCOC(=O)c1c(C)[nH]c(C)c1C(=O)COC(=O)c1nn(CC)c(=O)c2ccccc12	/	/	.	/	/
Cc1ccc(C)c(S(=O)(=O)N2CCN(c3nc(CN4CCOCC4)nc4sc(C)c(C)c34)CC2)c1	52	.	.	.	69
O=C(COC(=O)/C=C/c1ccc(C(F)(F)F)cc1)NC(=O)NCc1ccco1	.	.	.	.	/
CCCCS(=O)(=O)NC(=O)C1(C)CCN1C(=O)C/C=C/c1ccccc1 (centres undefined)	/	/	.	/	/
COc1cc(/C=C/CNC[C@H]2O[C@@H](n3ccc(=O)[nH]c3=O)[C@H](O)[C@@H]2O)ccc1O	.	/	.	/	/
O=C(CNCC1CCCCC1)Nc1ccccc1N1CCCCC1	41	.	.	.	.	ATG4B conf=65
CCOc1ccc(C(=O)Nc2cc(NC(=O)c3ccc(OCC)c(Cl)c3)cc(C(=O)O)c2)cc1Cl	48	/	.	/	60
Cc1ccc(Cn2cnc3c(cnn3C(C)(C)C)c2=O)cc1	.	.	.	.	/
CC(NC1CCCCC1)C(=O)NN=C(c1ccccc1)c1ccccc1 (centres undefined)	.	.	.	.	/
COC(=O)NNC(=O)COc1cc(C)c(Br)cc1C(C)C	40.8	.	.	.	.
O=c1cccccc1NN=C1CCCCC1	.	.	.	.	/
O=C(O)c1nnn(-c2ccc(F)cc2F)c1-c1ccccc1	.	.	.	.	/
NC(=O)C1Cc2ccccc2CN1C(=O)c1cc(C2CC2)nn1-c1ccccc1 (centres undefined)	92	/	.	/	92
CCOC(=O)c1c(NC(=O)CN2C(=O)NC3(CCC(C)CC3)C2=O)sc(C)c1-c1ccc(C)cc1 (centres undefined)	.	.	.	.	/
CCn1c(/C=C/c2ccc(O)cc2)nc2ccccc2c1=O	.	.	.	.	/
CCOc1ccc(CCNC(=O)C(O)c2ccccc2)cc1 (centres undefined)	.	.	.	.	/
Cc1sc2nc(C(C)C)nc(SCC(=O)N3c4ccccc4CC3C)c2c1C (centres undefined)	75	.	.	.	77
COC(=O)CSc1nc(C)cc(C)c1C#N	.	.	.	.	/
CC(=O)c1ccccc1NC(=O)COC(=O)/C(=C/c1ccccc1)n1nnnc1C	.	.	.	.	/
COc1ccc(/C=C2/SC(=S)N(CCCC(=O)Nc3ccccc3C(=O)O)C2=O)cc1	.	.	.	.	/
Cc1cc(C)cc(N(CC(=O)Nc2ccccc2-c2ccccc2)S(=O)(=O)c2ccccc2)c1	57	.	.	.	.
COC(=O)CSc1nc2cc(Cl)ccc2c(=O)n1C1CCCC1	45.9	.	.	.	.	ATG4B conf=60.6
SMILES	ATG4B inh	PP5 primary	Cardio protect	PP1 inh	PLA2 ctr	others
CCc1cc(-c2nnn(CCC3COCCO3)c2CC)cc(CC)c1-c1cn(Cc2ccc3ccccc3c2)nn1 (centres undefined)	/	/	.	/	/
O=C(CCCCCNC(=O)c1ccccc1)N/N=C/c1ccccc1O	.	.	.	.	/
CC(=O)Nc1cccc(C(=O)NNC(=O)c2ccccc2-n2cccc2)c1	.	.	.	.	/
CNc1nc(NCc2ccccc2)c2ccccc2n1	.	.	.	.	/
O=C(Nc1nc(-c2ccc3c(c2)OCCO3)cs1)C1CCCC1	.	.	.	.	/
O=C(O)c1ccc(NC2=C/C(=N/S(=O)(=O)c3ccccc3)c3ccccc3C2=O)cc1	43	/	.	/	.	ATG4B conf=61
CCC(C)c1ccc(C(C)NC(=S)NCc2ccc(F)cc2)cc1 (centres undefined)	63	.	.	.	78
COCC1CCN(C(=O)C2CCC(=O)N(CCc3cccc(F)c3)C2)CC1 (centres undefined)	.	.	.	.	/
CC(C)c1ccc2c(c1)C(c1ccc(N3CCOCC3)cc1)=NNC(c1cccs1)=N2	69.7	.	.	.	72.3
O=C(COc1ccccc1)N/N=C/c1sc(=O)n(Cc2cccc(C(=O)O)c2)c1Cl	.	.	.	.	/
O=C(CCC(=O)N1CCN(S(=O)(=O)c2ccc([N+](=O)[O-])cc2)CC1)N1CCOCC1	.	/	.	/	/
O=C1ON=C(c2ccccc2)/C1=C/c1ccc(-c2ccccc2[N+](=O)[O-])o1	69	.	.	.	51
O=C(C1=C(c2ccccc2)C(=O)c2ccccc2C1=O)c1ccccc1	45	/	.	/	51
COc1ccc(C(C)NC(=S)NCc2ccc(F)cc2)cc1OC (centres undefined)	.	.	.	.	/
Cc1cccc(C(=O)Nc2sc(-c3ccccc3)cc2C(=O)O)c1	68.2	.	.	.	75.2
C=CCn1c(SCc2nc3scc(-c4ccccc4)c3c(=O)[nH]2)nnc1-c1ccccc1F	46	.	.	.	.	ATG4B conf=62
CC1Cc2ccccc2N1C(=O)c1ccc2nccnc2c1 (centres undefined)	.	/	.	/	/
NC(=O)C1Cc2ccccc2CN1C(=O)c1cccc(Oc2ccccc2)c1 (centres undefined)	47	.	.	.	94
Cc1nn(-c2ccccc2)c(N)c1N=Nc1ccccc1	73	.	.	.	81
O=C(CSc1n[nH]c(=O)[nH]c1=O)N/N=C/c1ccccc1O	.	.	.	.	/
O=S(=O)(c1ccc(=S)[nH]c1)N1CCN(Cc2ccccc2)CC1	.	/	.	/	/
CCN(CC)S(=O)(=O)c1ccc(OC)c(NC(=S)Nc2cccc(C)c2C)c1	.	.	.	.	/
Nc1nn(-c2ccccc2)c(N)c1N=Nc1ccccc1F	70	.	.	.	72
Cc1ccc(SCCNC(=O)/C=C/c2ccccc2Cl)cc1	56	.	.	.	66
O=C1OC(c2cccs2)=N/C1=C\c1ccc(-c2cccc(Cl)c2)o1	71	.	.	.	.	ATG4B conf=55
SMILES	ATG4B inh	PP5 primary	Cardio protect	PP1 inh	PLA2 ctr	others
Cc1cccc(NC(=O)COc2cccc3c2CCN(C)C3=O)c1	.	.	.	.	/
O=C(CSCc1c(Cl)cccc1Cl)Nc1ccccc1-c1ccccc1	74	.	.	.	80
CCS(=O)(=O)c1ccc(O)c(NC(=O)CC2(CC(=O)O)CCCC2)c1	.	.	.	.	/
CCCn1c(=S)[nH]c2cc(C(=O)N3CCc4ccccc43)ccc2c1=O	65	.	.	.	.
Cc1cccc(C)c1NC(=O)CCCSc1nc2ccccc2s1	47	.	.	.	.
CCOC(=O)c1c(NS(=O)(=O)c2ccc(Br)cc2)sc2c1CCC2	46	.	.	.	57
